In PubChem BioAssay (NCI):
The panel holds about 83,000 compounds, 20% with a hit somewhere; the sample as a whole holds those more often.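 Cells were grown in 96-well plates and exposed to the test compound at a single concentration for 48 hours; results are reported as percent growth, with values below 10 considered active.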 The source made the active and inactive calls.

Legend:
Experiment in all cases: NCI-60 one-dose screen, 48 h (100 = growth as untreated, 0 = no growth, -100 = all killed)
Conditions in all cases: 10 µM unless noted
SR leukemia = system: SR leukemia
RPMI-8226 leukemia = system: RPMI-8226 leukemia
OVCAR-8 ovarian = system: OVCAR-8 ovarian
OVCAR-5 ovarian = system: OVCAR-5 ovarian
OVCAR-4 ovarian = system: OVCAR-4 ovarian
SK-OV-3 ovarian = system: SK-OV-3 ovarian
IGROV1 ovarian = system: IGROV1 ovarian
OVCAR-3 ovarian = system: OVCAR-3 ovarian
NCI/ADR-RES ovarian = system: NCI/ADR-RES ovarian
HS 578T breast = system: HS 578T breast

Measured: growth

Cc1cn(-c2cc(C(=O)Nc3cccc(-n4ccc5c(NC(=O)c6ccccc6)nccc54)c3)cc(C(F)(F)F)c2)cn1
active: SR leukemia -24.9% | RPMI-8226 leukemia -51.7% | OVCAR-8 ovarian 4.81% | IGROV1 ovarian 7.51% | OVCAR-3 ovarian -67.7% | NCI/ADR-RES ovarian 4.71%
inactive: OVCAR-5 ovarian 35.6% | OVCAR-4 ovarian 75.7% | SK-OV-3 ovarian 13.1%

COc1ccc(-c2nn(-c3ccc(NC(=O)c4cc(Cl)cc(Cl)c4)cc3)cc2-c2ccncc2)cc1Cl
active: RPMI-8226 leukemia -11.6%
inactive: SR leukemia 50.7% | OVCAR-8 ovarian 77.5% | OVCAR-5 ovarian 64.8% | OVCAR-4 ovarian 89.6% | SK-OV-3 ovarian 86.3% | IGROV1 ovarian 85.3% | OVCAR-3 ovarian 64.1% | NCI/ADR-RES ovarian 69.7%

O=C(NCCNc1nccc(-c2c(-c3cccc(O)c3)nc3sccn23)n1)c1ccccc1
inactive: SR leukemia 68% | RPMI-8226 leukemia 76.8% | OVCAR-8 ovarian 66.6% | OVCAR-5 ovarian 90.6% | OVCAR-4 ovarian 98% | SK-OV-3 ovarian 65.1% | IGROV1 ovarian 57.4% | OVCAR-3 ovarian 92.3% | NCI/ADR-RES ovarian 99.7%

Cc1nssc1=S
inactive: SR leukemia 97.6% | RPMI-8226 leukemia 97% | OVCAR-8 ovarian 97.9% | OVCAR-5 ovarian 94.6% | OVCAR-4 ovarian 109% | SK-OV-3 ovarian 110% | HS 578T breast 98.3%
active: IGROV1 ovarian -13.5%

Nc1nccc2c1ccn2-c1cccc(NC(=O)c2ccc(N3CCOCC3)c(C(F)(F)F)c2)c1
active: SR leukemia -13.4% | RPMI-8226 leukemia -40.9% | OVCAR-8 ovarian 0.868% | OVCAR-3 ovarian -27.2% | NCI/ADR-RES ovarian -2.74%
inactive: OVCAR-5 ovarian 32.6% | OVCAR-4 ovarian 78.5% | SK-OV-3 ovarian 16.6% | IGROV1 ovarian 28.1%

COc1ccc(-c2nn(-c3ccc(NC(=O)Nc4ccc(Cl)c(C(F)(F)F)c4)cc3)cc2-c2ccncc2)cc1Cl
active: SR leukemia -7.31% | RPMI-8226 leukemia -33.1% | OVCAR-8 ovarian 9.53% | OVCAR-3 ovarian -1.59% | NCI/ADR-RES ovarian 9.1%
inactive: OVCAR-5 ovarian 14.5% | OVCAR-4 ovarian 45.1% | SK-OV-3 ovarian 23.9% | IGROV1 ovarian 24.8%

Cc1c(NC(=O)c2sc3nc4c(cc3c2N)CN(Cc2ccccc2)CC4)cccc1C(F)(F)F
inactive: SR leukemia 20.1% | RPMI-8226 leukemia 36.3% | OVCAR-8 ovarian 63.1% | OVCAR-5 ovarian 79.6% | OVCAR-4 ovarian 60% | SK-OV-3 ovarian 77.8% | IGROV1 ovarian 51% | NCI/ADR-RES ovarian 43.7%
active: OVCAR-3 ovarian 6.31%

O=[N+]([O-])c1cccc(C2c3ccccc3Oc3ccccc32)c1
inactive: SR leukemia 77.4% | RPMI-8226 leukemia 82.2% | OVCAR-8 ovarian 89.4% | OVCAR-5 ovarian 90.8% | OVCAR-4 ovarian 91% | SK-OV-3 ovarian 84.1% | IGROV1 ovarian 76.8% | OVCAR-3 ovarian 91.7% | NCI/ADR-RES ovarian 93.7%

COc1cc(CN(c2ccc(Cl)cc2)C2OC(=O)c3ccccc32)cc(OC)c1OC (centres undefined)
inactive: SR leukemia 32.1% | RPMI-8226 leukemia 70.9% | OVCAR-8 ovarian 74.8% | OVCAR-5 ovarian 63.5% | OVCAR-4 ovarian 74.7% | SK-OV-3 ovarian 62.7% | IGROV1 ovarian 63.9% | OVCAR-3 ovarian 48.8% | NCI/ADR-RES ovarian 55.9%

O=C(Nc1ccc(-n2ccc3c(NC(=O)c4ccccc4)nccc32)cc1)c1cccc(C(F)(F)F)c1
inactive: OVCAR-8 ovarian 30.4% | OVCAR-5 ovarian 52.5% | OVCAR-4 ovarian 108% | SK-OV-3 ovarian 36.2% | IGROV1 ovarian 33.3% | OVCAR-3 ovarian 20.9% | NCI/ADR-RES ovarian 19.8%
active: SR leukemia -2.23% | RPMI-8226 leukemia 6.14%

COc1cc2c(/C=C3/C(=O)Nc4ccc(O)cc43)c(Cl)n(Cc3cc(OC)c(OC)c(OC)c3)c2cc1C
inactive: OVCAR-8 ovarian 22.3% | OVCAR-5 ovarian 74.1% | OVCAR-4 ovarian 21.8% | SK-OV-3 ovarian 38.5% | IGROV1 ovarian 26.9%
active: SR leukemia -38.1% | RPMI-8226 leukemia -22.9% | HS 578T breast 4.73% | NCI/ADR-RES ovarian 9.32%

CCCCCn1ncc(-c2c(O)c(O)cc3c(O)c(-c4c(C)cc5c(-c6cnn(CCCCC)n6)c(O)c(O)cc5c4O)c(C)cc23)n1
inactive: OVCAR-5 ovarian 32.3% | OVCAR-4 ovarian 34.6% | IGROV1 ovarian 13.2%
active: SR leukemia -29.1% | RPMI-8226 leukemia 0.346% | OVCAR-8 ovarian 8.04% | SK-OV-3 ovarian -0.985% | OVCAR-3 ovarian 8.42% | NCI/ADR-RES ovarian 2.37%

CCCCCCCCCCCCCCCC(=O)NS(=O)(=O)OC[C@H]1O[C@@H](n2cnc3c(N)ncnc32)[C@H](O)[C@@H]1O
inactive: RPMI-8226 leukemia 22.8%
active: SR leukemia 0.423% | OVCAR-8 ovarian -10.9% | OVCAR-5 ovarian -45.3% | OVCAR-4 ovarian -48.4% | SK-OV-3 ovarian -18.5% | IGROV1 ovarian -52.2% | OVCAR-3 ovarian -75.1% | NCI/ADR-RES ovarian -20.5%

COc1ccc(-c2c(C#N)cnc(N)c2-c2nc3cc(C)c(C)cc3[nH]2)cc1
inactive: SR leukemia 20.2% | RPMI-8226 leukemia 81.3% | OVCAR-8 ovarian 43.6% | OVCAR-5 ovarian 102% | OVCAR-4 ovarian 50.7% | SK-OV-3 ovarian 46% | IGROV1 ovarian 36.4% | OVCAR-3 ovarian 55.7% | NCI/ADR-RES ovarian 50.2%

CN1CCN(Cn2nc(-c3cc(F)c(Cl)cc3Cl)n(/N=C/c3ccc(N(C)C)cc3)c2=S)CC1
inactive: SR leukemia 43.8% | RPMI-8226 leukemia 80.9% | OVCAR-8 ovarian 90.8% | OVCAR-5 ovarian 106% | OVCAR-4 ovarian 106% | SK-OV-3 ovarian 77.4% | IGROV1 ovarian 57.8% | HS 578T breast 63.5% | NCI/ADR-RES ovarian 65.9%

CNC(=O)NN
inactive: SR leukemia 104% | RPMI-8226 leukemia 91.9% | OVCAR-8 ovarian 97.5% | OVCAR-5 ovarian 82.5% | OVCAR-4 ovarian 110% | SK-OV-3 ovarian 95.9% | IGROV1 ovarian 108% | OVCAR-3 ovarian 91.8% | NCI/ADR-RES ovarian 105%

OCCOCC(F)(F)F
inactive: SR leukemia 78.7% | RPMI-8226 leukemia 90.2% | OVCAR-8 ovarian 116% | OVCAR-5 ovarian 96% | OVCAR-4 ovarian 100% | SK-OV-3 ovarian 113% | IGROV1 ovarian 113% | OVCAR-3 ovarian 109% | NCI/ADR-RES ovarian 106%

O=C(Nc1ccc(-n2ccc3c(NC(=O)c4ccccc4)nccc32)cc1)Nc1ccc(Cl)c(Cl)c1
active: SR leukemia -30.3% | RPMI-8226 leukemia -49.6% | OVCAR-8 ovarian -45% | OVCAR-4 ovarian -4.39% | IGROV1 ovarian 4.31% | OVCAR-3 ovarian -79.6% | NCI/ADR-RES ovarian -34.4%
inactive: OVCAR-5 ovarian 50% | SK-OV-3 ovarian 59.7%

O=C(Nc1ccc(-n2cc(-c3ccncc3)c(-c3ccc(O)c(Cl)c3)n2)cc1)Nc1ccc(Cl)c(C(F)(F)F)c1
active: SR leukemia 4.23% | RPMI-8226 leukemia -19.2% | OVCAR-3 ovarian 1.16%
inactive: OVCAR-8 ovarian 15.2% | OVCAR-5 ovarian 43.4% | OVCAR-4 ovarian 42.2% | SK-OV-3 ovarian 32.6% | IGROV1 ovarian 22.8% | NCI/ADR-RES ovarian 17.9%

O=C(Nc1ccc(-n2cc(-c3ccncc3)c(-c3ccc(O)c(Cl)c3)n2)cc1)c1cc(Cl)cc(Cl)c1
active: RPMI-8226 leukemia -19.5%
inactive: SR leukemia 14.8% | OVCAR-8 ovarian 30.3% | OVCAR-5 ovarian 71.4% | OVCAR-4 ovarian 78.1% | SK-OV-3 ovarian 70.2% | IGROV1 ovarian 43.2% | OVCAR-3 ovarian 27% | NCI/ADR-RES ovarian 28.7%

COc1ccc(-c2nn(-c3ccc(NC(=O)c4cc(C(F)(F)F)cc(C(F)(F)F)c4)cc3)cc2-c2ccncc2)cc1Cl
inactive: SR leukemia 73.6% | RPMI-8226 leukemia 10.7% | OVCAR-8 ovarian 68.2% | OVCAR-5 ovarian 64% | OVCAR-4 ovarian 90.5% | SK-OV-3 ovarian 78.4% | IGROV1 ovarian 74.7% | OVCAR-3 ovarian 60.1% | NCI/ADR-RES ovarian 63.5%

Cc1cc2nc(-c3c(N)ncc(C#N)c3-c3ccc(Cl)cc3)[nH]c2cc1C
inactive: SR leukemia 49.4% | RPMI-8226 leukemia 56% | OVCAR-8 ovarian 38.4% | OVCAR-5 ovarian 83.2% | OVCAR-4 ovarian 56.1% | SK-OV-3 ovarian 75.9% | IGROV1 ovarian 46% | OVCAR-3 ovarian 21.8% | NCI/ADR-RES ovarian 53.9%

CC(C)Cn1cnc2c3ccccc3nc(NCn3nc(-c4cc(Cl)cc(Cl)c4Cl)oc3=S)c21
inactive: SR leukemia 25.5% | RPMI-8226 leukemia 74.8% | OVCAR-8 ovarian 98.4% | OVCAR-5 ovarian 88.3% | OVCAR-4 ovarian 88.2% | SK-OV-3 ovarian 109% | IGROV1 ovarian 51% | HS 578T breast 116% | NCI/ADR-RES ovarian 66.4%

COc1cc(NC(C)CCCN2C(=O)c3ccccc3C2=O)c2ncccc2c1OC (centres undefined)
inactive: SR leukemia 35.4% | RPMI-8226 leukemia 55.5% | OVCAR-8 ovarian 85.5% | OVCAR-5 ovarian 99.1% | OVCAR-4 ovarian 50.8% | SK-OV-3 ovarian 92.5% | IGROV1 ovarian 63.6% | HS 578T breast 95.7% | NCI/ADR-RES ovarian 90.6%

O=C(COc1ccc(Cl)cc1Cl)N1N=C(c2ccc(Cl)cc2Cl)CC1(O)c1cc(F)c(Cl)cc1Cl (centres undefined)
inactive: SR leukemia 23.2% | RPMI-8226 leukemia 144% | OVCAR-8 ovarian 93.2% | OVCAR-5 ovarian 105% | OVCAR-4 ovarian 116% | SK-OV-3 ovarian 110% | IGROV1 ovarian 69.7% | HS 578T breast 122%

C=C1C(=O)O[C@H]2[C@H]1CC/C(COC(=O)OC/C1=C/CC[C@@]3(C)O[C@H]3[C@H]3OC(=O)[C@@H](CN(C)C)[C@@H]3CC1)=C\CC[C@@]1(C)O[C@@H]21
inactive: OVCAR-4 ovarian 46% | SK-OV-3 ovarian 87.7% | IGROV1 ovarian 10.4% | NCI/ADR-RES ovarian 91.2%
active: SR leukemia -8.72% | RPMI-8226 leukemia -5.37% | OVCAR-8 ovarian 9.26% | OVCAR-5 ovarian 7.16% | OVCAR-3 ovarian -90.3%

O=C(NCCNc1nccc(-c2c(-c3cccc(O)c3)nc3sccn23)n1)Nc1cccc(C(F)(F)F)c1
inactive: SR leukemia 59.2% | OVCAR-8 ovarian 41.2% | OVCAR-5 ovarian 117% | OVCAR-4 ovarian 110% | SK-OV-3 ovarian 85% | IGROV1 ovarian 65.6% | OVCAR-3 ovarian 76.7% | NCI/ADR-RES ovarian 108%
active: RPMI-8226 leukemia -4.81%

COc1cc2nc(C(=O)N3CCCCC3)cc(Nc3ccccc3)c2cc1OC
inactive: SR leukemia 81.7% | RPMI-8226 leukemia 87.6% | OVCAR-8 ovarian 98.3% | OVCAR-5 ovarian 109% | OVCAR-4 ovarian 100% | SK-OV-3 ovarian 108% | IGROV1 ovarian 98.3% | OVCAR-3 ovarian 93.9% | NCI/ADR-RES ovarian 95.4%

O=C(Nc1ccc(-n2ccc3c(NC(=O)c4ccccc4)nccc32)cc1)Nc1cccc(C(F)(F)F)c1
inactive: SR leukemia 18.8% | RPMI-8226 leukemia 19.4% | OVCAR-8 ovarian 48.5% | OVCAR-5 ovarian 81.8% | OVCAR-4 ovarian 26% | SK-OV-3 ovarian 92.2% | IGROV1 ovarian 54.1% | OVCAR-3 ovarian 15.2% | NCI/ADR-RES ovarian 65.7%
